Data on 8 compounds can be found in PubChem BioAssay (NCI).

Each structure is given as a SMILES string. About 83,000 compounds went through this panel and 20% of them were active in at least one assay; those are over-represented in the sample as a whole.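 In brief: 96-well plates, 48 h treatment, single concentration, percent growth endpoint.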 A number with no mark means an inactive call. Activity calls are given as the source filed them. Rule for the calls: active = growth percent below 10; inactive = the rest.

Holding throughout (assay): NCI-60 one-dose screen, 48 h (100 = growth as untreated, 0 = no growth, -100 = all killed)
What all share (conditions): 10 µM unless noted

Test [1] deals with SN12C renal.
Test [2] relates to UO-31 renal.
In test [3] the test system is TK-10 renal.
Test [4] relates to ACHN renal.
Test [5] concerns CAKI-1 renal.
Test [6] has as its system A498 renal.
Test [7] concerns CCRF-CEM leukemia.
Test [8] relates to MOLT-4 leukemia.
Test [9] relates to SR leukemia.
The test system of test [10] is RPMI-8226 leukemia.
The subject of test [11] is OVCAR-8 ovarian.
Test [12] concerns OVCAR-5 ovarian.
The subject of test [13] is OVCAR-4 ovarian.
For test [14], the system named is SK-OV-3 ovarian.
Test [15] relates to IGROV1 ovarian.
Test [16] deals with OVCAR-3 ovarian.
Test [17] deals with HS 578T breast.
Test [18] deals with NCI/ADR-RES ovarian.

As to `CN(C)CCCC(=O)Nc1ccc(Cn2nnc3c2C(=O)c2nnn(Cc4ccc(NC(=O)CCCN(C)C)cc4)c2C3=O)cc1`, the growth in [1] is -29.4% (active); in test [2], 94.5%; in test [3], 116%; in test [4] it was 102%; in [5], 91%; in test [6], 72.9%. Moreover, the growth in test [7] was 16.8%; in [8], 11.4%; in test [9] it was 74.7%; in test [10], 76.1%; in test [11] it was 86.6%; in test [12] it was 115%. Also, the growth in test [13] was -98.6% (active); in [14], 89.8%; in [15], 57.3%; in [16], 4.3% (active); in test [17], 112%; in test [18], 108%.
With `Cc1nn(-c2nc3ccccc3[nH]2)c2c1C(c1ccc3c(c1)OCO3)CC(=O)N2` (stereo unspecified), the growth in [1] was 41.9%; in test [2], 22.7%; in test [3] it was 69.4%; in test [4], 31%; in test [5] it was 65.7%; in test [6], -8.66% (active). Further, the growth in test [7] is 12.1%; in [8], -48.5% (active); in test [9], 14%; in test [10], -18.4% (active); in [11], 36.9%; in [12] it was 105%. The growth in test [13] was 65.1%; in test [14] it was 54.9%; in test [15], 21.3%; in test [17] it was 38.2%; in test [18], 50.3%.
With `CN(C)CC(=O)Nc1ccc(Cn2nnc3c2C(=O)c2nnn(Cc4ccc(NC(=O)CN(C)C)cc4)c2C3=O)cc1`, the growth in test [1] was -47.3% (active); in test [2], -20.6% (active); in test [3] it was -14.2% (active); in test [4], -15.9% (active); in test [5] it was 41.9%; in [6], -91.3% (active). For the same compound, the growth was -32.9% (active) in test [7]; -34% (active) in test [10]; -31.6% (active) in test [11]; -35.7% (active) in test [12]; -94.9% (active) in [13]; -44% (active) in test [14]. For the same compound, the growth was -74.4% (active) in [15], -59.1% (active) in [16], 7.7% (active) in test [17] and 88.6% in test [18].
For `O=C(Nc1cccc2[nH]c(C(F)(F)F)nc12)c1ccc(Br)cc1F`, the growth in test [1] was 26.5%; in [2], 10.9%; in test [3], 52.8%; in test [4] it was 33.5%; in [5] it was 14.6%; in test [6], -0.338% (active). Further, the growth is 47.1% in [7]; 26.9% in [8]; 18.5% in test [9]; 4.55% (active) in test [10]; 33.2% in test [11]; 98.9% in [12]. The growth in [13] is 11.8%; in test [15] it was 42.2%; in [16], 24.4%; in test [17] it was 70.4%; in test [18] it was 10.8%.
Consider `CC1=C(NCCN2CCCC2)C(=O)c2c(OCc3cccc(Cl)c3)cccc2C1=O`, for which the growth in test [1] was 75.2%; in [2], 52.7%; in [3], 74.1%; in test [4], 89.1%; in [5], 53.7%; in [6], 47.4%. The growth was 54.9% in test [7]; 51.5% in [8]; 14.1% in [9]; 79.7% in test [11]; 79.9% in [12]; 73.1% in test [13]. The growth in [14] was 95.2%; in test [15], 71.8%; in test [16] it was 85%; in [17], 72.4%; in test [18] it was 78.7%.
Regarding `O=C1Nc2ccccc2C12CC(c1ccccc1)=NN2` (stereo unspecified), the growth in [1] is 68.6%; in [2] it was 57.6%; in [4], 59.3%; in test [5] it was 22.8%; in test [6] it was 63.7%; in [7] it was 49.2%. In addition, the growth in [8] was 38.7%; in test [9], -7.86% (active); in test [10], 47.3%; in test [11], 70.5%; in test [12], 83.8%; in test [13], 77.2%. Further, the growth in test [14] is 59.4%; in [15], 43%; in test [17], 87.9%; in [18] it was 41.5%.
For `Cn1cc(-c2nc(-c3c[nH]c4ccccc34)cs2)c2cccnc21`, the growth in [1] is 52.7%; in test [2], 43.8%; in test [3], 44%; in test [4] it was 56.8%; in [5] it was 29.7%; in test [7], 7.02% (active). The growth was 19.9% in test [8]; 23% in test [9]; 14.4% in test [10]; 37.9% in test [11]; 54.4% in test [12]; 45.5% in test [13]. In addition, the growth in [14] is 38.7%; in test [15] it was 44.5%; in [16], 7.04% (active); in test [17] it was 38.6%; in [18], 20.4%.
Turning to `Cc1cc(OCc2ccc(C(F)(F)F)cc2)c2c(c1)C(=O)C=C(NCCN1CCCC1)C2=O`, the growth in [1] was 79.4%; in test [2] it was 53.8%; in test [3], 82.7%; in [4] it was 72.5%; in test [5] it was 53.1%; in test [6], 67.8%. Besides, the growth in test [7] was 13%; in test [8], 16.4%; in test [9] it was -11.6% (active); in test [10], 29.9%; in test [11], 72.3%; in test [12] it was 87.9%. Besides, the growth in [13] is 68%; in [14], 103%; in test [15], 74.8%; in test [16], 83.9%; in [17], 85%; in test [18], 81.1%.
